Reference: the antibiotic and cytotoxicity screens of Wong et al. (2023)
The whole screen tested about 39,000 compounds, of which about 3,300 (8.5%) were called active. Only a selection was taken, and actives are over-represented in it overall.

Each molecule was assayed on HepG2 (assay: cytotoxicity call (relative viability < 0.9)). Settings: 10 µM.
COc1ccc(CNC(=O)C[C@H]2C[C@@H]3c4cc(NS(=O)(=O)c5ccc(F)cc5)ccc4O[C@@H]3[C@H](CO)O2)cc1 was tested, and the cytotoxicity call was “inactive”.
For C[C@@H]1CCCCO[C@H](CN(C)C(=O)C2CCCCC2)[C@@H](C)CN([C@H](C)CO)C(=O)c2cc(NC(=O)c3ccncc3)ccc2O1, the cytotoxicity call was “inactive”.
For C[C@@H]1CN([C@H](C)CO)C(=O)Cc2cc(NC(=O)Nc3cccc4ccccc34)ccc2O[C@H]1CN(C)Cc1ccc(Cl)c(Cl)c1, the cytotoxicity call was “inactive”.
C[C@H](CO)N1C[C@H](C)[C@H](CN(C)S(=O)(=O)c2ccc(F)cc2)Oc2c(NS(=O)(=O)c3ccccc3)cccc2C1=O was tested, and the cytotoxicity call was “inactive”.
For C[C@@H]1CN([C@H](C)CO)C(=O)c2cc(NC(=O)Nc3ccc(F)cc3)ccc2O[C@H]1CN(C)CC1CCCCC1, the cytotoxicity call was “inactive”.
Cc1ccc(S(=O)(=O)Nc2ccc3c(c2)C(=O)N([C@@H](C)CO)C[C@@H](C)[C@H](CN(C)Cc2ccc4c(c2)OCO4)OCCCC[C@H](C)O3)cc1 was tested, and the cytotoxicity call was “inactive”.
C[C@@H]1CCCCO[C@H](CN(C)C(=O)Cc2ccccc2)[C@@H](C)CN([C@H](C)CO)C(=O)c2cc(NS(=O)(=O)c3ccc(F)cc3)ccc2O1 was tested, and the cytotoxicity call was “inactive”.
With COc1ccc(NC(=O)N2C[C@H](O)COC[C@@H]3O[C@@H](CC(=O)NC4Cc5ccccc5C4)CC[C@H]32)cc1 the cytotoxicity call was “inactive”.
C=CCC[C@H](Cc1ccc(F)cc1)C(=O)OC[C@@H](NC(=O)[C@@H](CC=C)CC(=O)N[C@@H](CO)Cc1ccccc1)C(C)(C)C was tested, and the cytotoxicity call was “active”.
With COc1ccc(C#Cc2cccc(-c3nc(C(=O)N4CCN(Cc5ccccc5)CC4)cc4c3[C@H](CCO)N(S(=O)C(C)(C)C)C4)c2)cc1OC (some centres not stated) the cytotoxicity call was “inactive”.
In the case of CC(=O)OC12COC1CC(O)C1(C)C(=O)C(O)C3=C(C)C(OC(=O)C(O)C(NC(=O)OC(C)(C)C)c4ccccc4)CC(O)(C(OC(=O)c4ccccc4)C21)C3(C)C.O.O.O (configuration not stated), the cytotoxicity call is reported as “active”.
In the case of O=C1C(O)=C(O)C(=O)C(O)=C1O, the cytotoxicity call is reported as “active”.
For C[C@H]1CN([C@@H](C)CO)C(=O)c2cc(NS(=O)(=O)c3ccc(F)cc3)ccc2O[C@@H]1CN(C)Cc1ccc(Oc2ccccc2)cc1, the cytotoxicity call was “inactive”.
In the case of CC(C)NC(=O)Nc1ccc2c(c1)CC(=O)N([C@@H](C)CO)C[C@H](C)[C@H](CN(C)Cc1ccc(C(=O)O)cc1)O2, the cytotoxicity call is reported as “inactive”.
In the case of CC(=O)N1CCN(CCOc2ccc(C3CCN(C4=Nn5c(nnc5C(F)(F)F)CC4)CC3)cc2)CC1, the cytotoxicity call is reported as “active”.
In the case of Cc1cc(O)c2c(c1)C(=O)c1cccc(O)c1C2=O, the cytotoxicity call is reported as “inactive”.
For O=C(C[C@H]1CC[C@H]2[C@@H](COC[C@H](O)CN2S(=O)(=O)c2ccc(Cl)cc2)O1)N[C@@H]1CCN(Cc2ccccc2)C1, the cytotoxicity call was “inactive”.
C[C@H]1CN([C@@H](C)CO)C(=O)c2cc(NC(=O)CCCCCC(=O)Nc3ccccc3N)ccc2O[C@@H]1CN(C)Cc1ccccc1 was tested, and the cytotoxicity call was “active”.
With C[C@H](CO)N1C[C@H](C)[C@@H](CN(C)S(=O)(=O)c2cccc(F)c2)Oc2ncc(Br)cc2C1=O the cytotoxicity call was “inactive”.
In the case of COc1ccc(NC(=O)Nc2ccc3c(c2)C(=O)N([C@H](C)CO)C[C@H](C)[C@@H](CN(C)C(=O)Nc2cccc4ccccc24)OCCCC[C@@H](C)O3)cc1, the cytotoxicity call is reported as “inactive”.
With C[C@@H]1CN([C@@H](C)CO)S(=O)(=O)c2ccc(-c3ccc(C(=O)N(C)C)cc3)cc2O[C@H]1CN(C)C(=O)C1CCOCC1 the cytotoxicity call was “inactive”.
For O[C@H]1[C@H](O)[C@@H](O)[C@H](O)[C@@H](O)[C@H]1O, the cytotoxicity call was “inactive”.
For COc1ccc(NC(=O)Nc2ccc3c(c2)CC(=O)N([C@@H](C)CO)C[C@H](C)[C@H](CN(C)Cc2ccc(C(F)(F)F)cc2)O3)cc1, the cytotoxicity call was “active”.
In the case of CN1CCN(C(=O)C[C@H]2CC[C@@H]3[C@H](COC[C@@H](O)CN3S(=O)(=O)c3cccc(Cl)c3)O2)CC1, the cytotoxicity call is reported as “inactive”.
With CC1=C(C(=O)O)N2C(=O)[C@@H](NC(=O)[C@H](N)c3ccc(O)cc3)[C@H]2SC1 the cytotoxicity call was “inactive”.
Cc1ccccc1-c1ccc2c(c1)O[C@H](CN(C)C(=O)Nc1ccc(C(F)(F)F)cc1)[C@H](C)CN([C@H](C)CO)S2(=O)=O was tested, and the cytotoxicity call was “inactive”.
NCCCC[C@@H](N)C(=O)N[C@@H](Cc1ccc(O)cc1)C(=O)N[C@@H](CCCCN)C(=O)O was tested, and the cytotoxicity call was “inactive”.
With COCC#Cc1ccc2c(c1)O[C@@H](CN(C)S(=O)(=O)c1cccc(F)c1)[C@H](C)CN([C@H](C)CO)S2(=O)=O the cytotoxicity call was “inactive”.
With C[C@H]1CCCCO[C@@H](CN(C)Cc2ccccc2)[C@@H](C)CN([C@@H](C)CO)C(=O)c2cc(NC(=O)Nc3cccc4ccccc34)ccc2O1 the cytotoxicity call was “active”.
With Cc1cc(=O)[nH][nH]1 the cytotoxicity call was “inactive”.
With C[C@@H]1CCCCO[C@H](CN(C)C(=O)Nc2ccc(C(F)(F)F)cc2)[C@@H](C)CN([C@@H](C)CO)C(=O)c2cc(NC(=O)Cc3ccccc3)ccc2O1 the cytotoxicity call was “inactive”.
With Cc1cc(OCCCS(C)(=O)=O)cc(C)c1-c1cccc(COc2ccc3c(c2)OC[C@H]3CC(=O)O)c1 the cytotoxicity call was “active”.
With CCNC(=O)C[C@H]1CC[C@H]2[C@@H](COC[C@H](O)CN2C(=O)Nc2c(C)noc2C)O1 the cytotoxicity call was “inactive”.
With Cc1ccc(S(=O)(=O)N(C)C[C@H]2Oc3ccc(NC(=O)Nc4ccc(C(F)(F)F)cc4)cc3C(=O)N([C@@H](C)CO)C[C@H]2C)cc1 the cytotoxicity call was “active”.
In the case of C[C@H](O)C#Cc1ccc2c(c1)O[C@H](CN(C)C(=O)CN(C)C)[C@@H](C)CN([C@@H](C)CO)S2(=O)=O, the cytotoxicity call is reported as “inactive”.
For O=C(C[C@@H]1C[C@@H]2c3cc(NC(=O)NC4CCCC4)ccc3O[C@@H]2[C@@H](CO)O1)NCCN1CCCCC1, the cytotoxicity call was “inactive”.
In the case of CNC(=O)C(=O)NC[C@H]1OCCN1S(=O)(=O)c1ccccc1, the cytotoxicity call is reported as “inactive”.
C[C@@H]1CN([C@@H](C)CO)C(=O)c2cccc(NS(=O)(=O)c3cccs3)c2O[C@@H]1CN(C)CC1CC1 was tested, and the cytotoxicity call was “inactive”.
With Cn1cnc(S(=O)(=O)N[C@H]2CC[C@H](CC(=O)NCC3CC3)O[C@@H]2CO)c1 the cytotoxicity call was “inactive”.
In the case of COc1ccc(NC(=O)Nc2ccc3c(c2)C(=O)N([C@H](C)CO)C[C@H](C)[C@H](CN(C)S(=O)(=O)c2ccc(Cl)cc2)OCCCC[C@@H](C)O3)cc1, the cytotoxicity call is reported as “inactive”.
For CC(C)CC(=O)Nc1cncc(-c2ccc3[nH]nc(-c4nc5cncc(-c6cccc(F)c6)c5[nH]4)c3c2)c1, the cytotoxicity call was “active”.
With COc1ccc(S(=O)(=O)Nc2ccc3c(c2)C(=O)N([C@@H](C)CO)C[C@@H](C)[C@H](CN(C)S(=O)(=O)c2ccc(OC)cc2)O3)cc1 the cytotoxicity call was “inactive”.
In the case of C[C@H]1CN([C@@H](C)CO)C(=O)c2cc(C#CCC3CCCC3)cnc2O[C@@H]1CN(C)C(=O)c1cnccn1, the cytotoxicity call is reported as “inactive”.
With CS(=O)(=O)Nc1ccc2c(c1)[C@@H]1C[C@H](CC(=O)NCC3CC3)O[C@@H](CO)[C@@H]1O2 the cytotoxicity call was “inactive”.
In the case of CNC(=O)Nc1ccc(-c2nc(N3C[C@H]4CC[C@@H](C3)O4)c3cnn(C4CCC5(CC4)OCCO5)c3n2)cc1, the cytotoxicity call is reported as “inactive”.
In the case of C[C@@H]1CN([C@@H](C)CO)C(=O)c2cc(NC(=O)Nc3cccc4ccccc34)ccc2O[C@@H](C)CCCCO[C@H]1CN(C)Cc1ccncc1, the cytotoxicity call is reported as “inactive”.
C[C@H]1CN([C@@H](C)CO)C(=O)c2cc(NS(C)(=O)=O)ccc2O[C@@H]1CN(C)S(=O)(=O)c1ccccc1 was tested, and the cytotoxicity call was “inactive”.
In the case of C[C@@H]1CN([C@@H](C)CO)C(=O)c2cc(NC(=O)c3ccccc3)ccc2O[C@@H](C)CCCCO[C@H]1CN(C)C(=O)Nc1ccc2c(c1)OCO2, the cytotoxicity call is reported as “inactive”.
C[C@H]1CN([C@@H](C)CO)C(=O)c2cccc(NC(=O)Nc3ccc(C(F)(F)F)cc3)c2O[C@@H]1CN(C)Cc1ccc(Cl)c(Cl)c1 was tested, and the cytotoxicity call was “active”.
C[C@@H]1CN([C@@H](C)CO)C(=O)c2cc(C#CC3(O)CCCC3)cnc2O[C@H]1CN(C)C(=O)Cc1ccncc1 was tested, and the cytotoxicity call was “inactive”.
For C[C@@H]1CCCCO[C@@H](CN(C)C(=O)Nc2ccc3c(c2)OCO3)[C@H](C)CN([C@@H](C)CO)C(=O)c2cc(NS(=O)(=O)c3ccc(F)cc3)ccc2O1, the cytotoxicity call was “inactive”.
For C[C@H](CO)N1C[C@H](C)[C@@H](CN(C)C(=O)Nc2ccccc2)OCCCC[C@H](C)Oc2ccc(NC(=O)Nc3ccc(C(F)(F)F)cc3)cc2C1=O, the cytotoxicity call was “inactive”.
